# Data reported in ChEMBL document CHEMBL4513216, “Probing the Open Global Health Chemical Diversity Library for Multistage-Active Starting Points for Next-Generation Antimalarials” (ACS Infect Dis, 2020).
# Screen size: about 69,000 compounds; about 8,600 (12%) showed an effect of 50% or more. The sample as a whole holds a higher share of strong results than the screen did.
# Test system: Plasmodium berghei
# Assay: Screen against P. berghei liver stage (PbLuc), transformed with Luciferase, at 10uM
# Format: functional, HepG2
# Conditions: tested at 10 uM
row,SMILES,INHIBITION [%]
1,CCOCC1CN(Cc2cccs2)Cc2nn(C)cc21 (centres undefined),-2.72
2,CN(Cc1cnn(C)c1)C(=O)CCC(=O)c1ccc2c(c1)OCCO2,5.48
3,c1cc(C2CCCN2CC2CC2)n[nH]1 (centres undefined),-14.2
4,CCN(C(=O)C(C)C)C(c1cccnc1)c1ccc2c(c1)CCO2 (centres undefined),3.87
5,CS(=O)(=O)NCCC(=O)Nc1cnn(-c2ccccc2Cl)c1,7.08
6,Cc1cnc(CN(C)C2CCN(CCCc3cnn(C)c3)C2)o1 (centres undefined),48.2
7,Cc1ccnc(NC(=O)c2ccc(-n3ncc(C#N)c3N)cc2)c1,68.8
8,CCC(=O)NCC(=O)NC(C)c1sc(-c2ccccc2F)nc1C (centres undefined),-2.94
9,CC(NC1CCSCC1)c1ccccc1-n1cccn1 (centres undefined),-4.12
10,Cc1cccc(CN2CC[C@H]3CO[C@H](CNC(=O)N(C)C)[C@H]3C2)c1,-4.88
11,O=C(c1n[nH]cc1Cl)N1CCSCC1,-10.6
12,CC(=O)Nc1ccc(OCc2noc(C(=O)N3CCCCC3)n2)cc1,17.1
13,COc1ccc(CC2CN(C(=O)c3coc(C)n3)CCO2)cc1 (centres undefined),9.05
14,CO[C@@H]1CN(c2ccccc2)S(=O)(=O)[C@@]12CCN(C(C)=O)C2,34.3
15,CCc1nc2ccccc2c(=O)n1CC1(O)CCN(CC(=O)OC)CC1,13.5
16,CCc1nc(C2CCCN2C(=O)c2cc[nH]n2)no1 (centres undefined),58.5
17,Cn1cc(CN2C[C@H]3CCC[C@@]3(COc3cccnc3)C2)cn1,52.1
18,CN(C)CC(=O)N1CC2(CCN(C(=O)Nc3ccccc3)C2)C1,0.112
19,CC(C(N)=O)S(=O)(=O)Cc1cc(Cl)c2c(c1)OCO2 (centres undefined),16.7
20,CCC[C@H]1CN(S(=O)(=O)c2ccc(-c3c(C)noc3C)s2)C[C@@H]1N,72.6
21,COCCC(=O)Nc1ccnn1-c1ccccc1,67.1
22,O=C(Cn1ccc2ccc(F)cc21)NC[C@@H]1CCCN2CCCC[C@H]12,58.3
23,Cc1noc(C)c1CN(C)C(=O)Nc1cnn(CC2CCCO2)c1 (centres undefined),18.4

row,SMILES,INHIBITION [%]
1,CCn1nccc1CNC(=O)C1CCC1,21.8
2,Cc1nccc(C2CN(S(=O)(=O)N(C)C)C2)n1,-3.02
3,CC(C)=CCCC(C)CN1CCC(n2cc(C(C)(C)O)nn2)CC1 (centres undefined),-94.3
4,CCc1noc(CN(C)CC(c2cccs2)N2CCOCC2)n1 (centres undefined),60.5
5,CCc1oc(C(=O)NCCSc2ncn[nH]2)cc1CN1CCCC1,37.9
6,COc1ccccc1CC(=O)NCc1ccnc(NC2CC2)c1,75.7
7,CN1CCN(c2nc(O)c3c(-c4ccccn4)ccnc3n2)CC1,-33.2
8,Cc1cc(C(=O)NCc2ccnc(N3CCOCC3)c2)c(C)s1,4.65
9,O=C(NCCO)c1coc(Cn2cnc3ccccc32)n1,52
10,O=C(C1CC=CC1)N1CCCn2nnc(CNc3ncccn3)c2C1,29.5
11,COc1ccc(F)c(CN2CCCC(O)(CNCC(C)(C)C)C2=O)c1 (centres undefined),71.7
12,COc1cc(NCC(O)CN2CCCCCC2)ncn1 (centres undefined),-25
13,CC(C)(CN1CCC(Cc2ccc(CO)cc2)C1)N1CCOCC1 (centres undefined),23.5
14,O=c1[nH]cnc2c1CCN(S(=O)(=O)c1ccc(Cl)cc1)C2,36.2
15,Cc1noc(C)c1CN1CCC2(CC1)NC(=O)CC2c1ccccc1 (centres undefined),65.7
16,CN(C)C[C@@H]1CN(C2CCN(c3ccc(Cl)cc3)CC2)C[C@@H]1CO,-86.5
17,O=C(NCCO)Nc1ccc(Cl)cc1-n1cccc1,-6.91
18,CC(=O)N(C)C1CCN(C(=O)c2cccc3c2ccn3C)CC1,9.63
19,Cn1cccc1C(=O)N1CCc2ncnc(C3CC3)c2CC1,35.8
20,NC(=O)c1cc(C2CCCN(CCc3ccc4c(c3)CCO4)C2)n[nH]1 (centres undefined),74.3
21,COC(=O)c1ccoc1COC(=O)CCc1ccc(OC)c(OC)c1,-1.58
22,O=C1NCc2ccccc2CC12CCCN(Cc1ccsc1)C2 (centres undefined),14.3
23,COc1ccc(C(=O)N2CCCC2c2cnn(C)c2)cn1 (centres undefined),-11.9

row,SMILES,INHIBITION [%]
1,CCS(=O)(=O)N1CC[C@@H]2[C@H](CC1)N(Cc1cccnc1)CCS2(=O)=O,5.56
2,c1ncc(-c2ccc(C3CNCCO3)nc2)cn1 (centres undefined),24.8
3,Cn1cc(C2CCCN2C(=O)CCc2cnn(-c3ccccc3)c2)cn1 (centres undefined),5.03
4,CCCc1cc(NCCCC2CCOC2)n2nccc2n1 (centres undefined),-7.65
5,COc1cccc(OC)c1CC(=O)NC(C#N)c1ccsc1 (centres undefined),0.0944
6,COC[C@H]1CCC[C@]12CN(S(=O)(=O)c1cccs1)CCO2,-0.554
7,CCc1n[nH]c(C2CN(C(=O)c3cnc(C)nc3CC)CCO2)n1 (centres undefined),-49.5
8,COc1cccc2c3c(c(=O)[nH]c12)CCO3,20.9
9,COC(=O)c1sc2cccc(F)c2c1CNC(=O)C1CC1,34.6
10,CNC(=O)CC1CC2(CCN(CC3CC3)CC2)Oc2ccccc21 (centres undefined),44.5
11,COc1ccc(CN2CCO[C@H]3[C@H](Oc4ccccn4)CC[C@@H]32)cc1,41.2
12,CCOCCNCc1cc(O)c2cc(C)ccc2n1,53.3
13,COc1ccc(CNC(C)c2ccccc2Cl)c(OC)c1OC (centres undefined),48.3
14,COc1ccc(CNC(=O)C2=NN(c3ccc(C)cc3)C(=O)CN2)cc1,79.5
15,Cc1cc(C(=O)N2CCCC2c2nc(O)cc(C(C)C)n2)on1 (centres undefined),51.5
16,O=C(NCc1cncc2c1CCN(Cc1ccc(F)cc1)C2)C1CC1,-14.4
17,O=C1CCCCN1CCC(=O)N1CCCCC1c1ccc(F)cc1 (centres undefined),53.6
18,O=C(Nc1ccccn1)c1nc(N2CCCC2)ncc1Cl,-4.48
19,Cn1cnc(S(=O)(=O)NCCCN2CCCC2)c1Cl,-9.76
20,Cc1nc(N2CCOCC2)nc2c1CCN(c1nccs1)CC2,37.8
21,Cc1nc(C2CCCN2C(=O)Cc2ccc(F)cc2)ncc1C(N)=O (centres undefined),19.6
22,CN(C)S(=O)(=O)N1CCC[C@]2(C[C@@H](Oc3ccccn3)CO2)C1,-21.3
23,c1cc(C2CCN(c3ncnc4c3CCNCC4)CC2)ccn1,33.9

row,SMILES,INHIBITION [%]
1,CCOc1ccccc1C1CCCN1 (centres undefined),15.8
2,COc1ccccc1NC(=O)CSC1CCc2ccccc2NC1=O (centres undefined),10.8
3,c1cncc(CN2CCc3ncnc(C4CCOC4)c3CC2)c1 (centres undefined),30.7
4,FC(F)(F)CCc1ccnc(N2CCN(Cc3ccncc3)CC2)n1,-0.178
5,CN(Cc1cccnc1N)Cc1cccc2ncccc12,83
6,c1c[nH]c(CN2CCC3(CC2)COCCN(CCN2CCCC2)C3)c1,-15.3
7,CN(Cc1ccc([S+](C)[O-])cc1)c1ccc(Br)cn1 (centres undefined),43.7
8,CCN1CCC2(CN(C(=O)N(C)C)CC23CCN(CC2CC2)CC3)C1=O (centres undefined),-38.1
9,CCN(CC1CCCO1)C(=O)Nc1cc(C(N)=O)ccc1OC (centres undefined),2.3
10,COc1ccc2c(c1)CCCN2C(=O)CN1CCOC(CN(C)C)C1 (centres undefined),3.68
11,O=C([C@@H]1C[C@H]2[C@H](CCN2Cc2nccs2)O1)N1CCOCC1,-1.53
12,CS(=O)(=O)Cc1noc(CN(Cc2ccco2)c2ccccc2)n1,54.4
13,Cn1cc(CN2CCC3(CCC(C(=O)NCC4CC4)C3)CC2)cn1 (centres undefined),20.1
14,N#Cc1cccc(S(=O)(=O)Nc2c(F)cccc2N2CCCC2)c1,50.1
15,O=C1CCCN1CC1CN(C(=O)C2CCOCC2)Cc2nccn2C1 (centres undefined),0.542
16,O=C(c1ccc(N2CCOCC2)nc1)N1CCCC(n2cccn2)C1 (centres undefined),31.3
17,Cc1nc(C2CCCN(C(=O)c3cc(C)sc3C)C2)no1 (centres undefined),81.2
18,C=C(C)COc1cccc(CNCCc2nc(N)cc(O)n2)c1,52.6
19,Clc1ccc(CN2CCCC2Cn2cncn2)c2ncccc12 (centres undefined),23.45
20,CC(=O)Nc1ccc(CNc2cccc(OCCF)c2)cc1,25.2
21,CCc1nc(C2CCCN2Cc2ccn(C)c(=O)c2)no1 (centres undefined),21.255
22,COCCCN1CCCN(C(C)c2nc(C3CC3)no2)CC1 (centres undefined),54.9
23,O=C(Nc1nccs1)c1csc(NC2CCCC2)n1,80.9

row,SMILES,INHIBITION [%]
1,COCCNc1ncc(-c2onc(C)c2C)c(-c2ccco2)n1,31.85
2,CN(Cc1n[nH]c2c1CCC2)c1nc(C2CCCC2)nc2c1CNC2,26.8
3,COCC1CC2(CCN(C(=O)c3ccc(C)nc3)CC2)CO1 (centres undefined),-26.1
4,CCc1ccccc1CNC(=O)CNC(=O)C(C)(C)C,-11.5
5,CN(Cc1ccc(Cl)c(F)c1)C(=O)CCc1ccncc1,56.5
6,CN(C(=O)Cc1cccs1)C1CCN(c2ccccn2)CC1,54.4
7,Cc1ccnc(C(=O)N2C[C@@H]3CN(S(C)(=O)=O)CCO[C@@H]3C2)c1,48.2
8,CCOCC1CN(C(=O)Cc2ccccn2)Cc2c1cnn2C (centres undefined),26.4
9,CC1=C(C(=O)N(C)Cc2n[nH]c3c2CCCCC3)C(C)NC(=O)N1 (centres undefined),17.5
10,Cc1cc(C(=O)NC(COCC(C)C)c2ccco2)no1 (centres undefined),11.9
11,Cc1ncsc1C(=O)NC1CCN(Cc2cccc3c2OCCO3)CC1,33.8
12,CN(Cc1ccccc1CN1CCCC1)c1ncnc2[nH]ccc12,-42.1
13,O=C(CCn1cccn1)NCCOc1ccc2c(c1)OCO2,-13.9
14,O=C(Nc1nncs1)N1CCC(c2ccc(O)cc2)CC1,-1.45
15,Cc1noc(C2CCN(C(=O)CCCNc3ncccn3)CC2)n1,18.4
16,CNC(=O)C1CN(C(=O)c2ccccc2)Cc2cn(C)nc21 (centres undefined),18.9
17,NC1CCC(n2cc(C(=O)NC3CCc4ccccc4C3)nn2)CC1 (centres undefined),25.5
18,CN(Cc1noc(C2CC2)n1)C1CCN(Cc2ccc(F)c(F)c2)C1 (centres undefined),-19.945
19,Cc1cc(S(=O)(=O)N2CCCc3ccccc32)sc1C(=O)O,37.1
20,Cc1nc(CNC2CCN(Cc3ccccc3)C2)sc1C (centres undefined),47.9
21,C[C@@H]1CN(C(=O)c2ccc[nH]2)C[C@]12CCN(CCN1CCCC1)C2=O,48.4
22,CCCC12CN3CC(CCC)(CN(C1)C3c1[nH]c(=O)[nH]c(=O)c1C)C2=O (centres undefined),17.1
